# GPR32 ag: qHTS for Agonists of Human Resolvin D1 Receptor DRV1; CHO-K1 GPR32 beta-arrestin PathHunter luminescence, 90 min; zero percent set by DMSO-only wells; actives 2.5% (n = 48,000); AID 1346428, 2018; Probable G-protein coupled receptor 32 (Homo sapiens), O75388; activation, % at 76.9 µM;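 active means activation of at least 60% and not above a set upper limit, about 1 call in 100 departs from these limits; inconclusive means activation of 40% to 60%, or above that upper limit; inactive means activation under 40%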; further: 0% is about no effect
# Target sequence (O75388 whole entry, looked up): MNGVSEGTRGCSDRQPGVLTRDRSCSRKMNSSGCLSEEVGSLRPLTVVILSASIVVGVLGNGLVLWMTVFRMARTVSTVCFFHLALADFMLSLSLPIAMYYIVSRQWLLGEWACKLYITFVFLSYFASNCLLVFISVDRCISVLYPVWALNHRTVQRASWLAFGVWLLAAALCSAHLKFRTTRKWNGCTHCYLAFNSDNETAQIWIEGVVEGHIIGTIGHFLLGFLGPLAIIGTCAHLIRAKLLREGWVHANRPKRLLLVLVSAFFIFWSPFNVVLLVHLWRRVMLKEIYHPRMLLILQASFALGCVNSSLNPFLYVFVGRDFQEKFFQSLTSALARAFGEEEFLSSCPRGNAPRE
#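 Step 1: seed CHO-K1 GPR32 beta-arrestin cells, 2,500/well, overnight at 37 °C. Step 2: add compounds, 90 min at 37 °C. Step 3: detection reagent, 1 h ambient, then luminescence.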
# AID inh: Primary qHTS assay for inhibitors of Activation Induced Cytidine Deaminase (AID): AID signal. AID 1347428, 2020. Single-stranded DNA cytosine deaminase (Homo sapiens), Q9GZX7. actives 0.32% (n = 91,000). Potency, µM (series often up to 115 µM), hits mostly inhibitors. AID deamination FRET fluorescence, UDG-coupled, 4 h; further: potency means the concentration at half of the fitted maximal effect; on the % scale 0 is the no-effect control and ±100 the full control effect; nearly all actives have a fitted effect of over 25% in size
# UDG counter: Primary qHTS assay for inhibitors of Activation Induced Cytidine Deaminase (AID): UDG Counterscreen signal; FRET deamination/UDG coupled assay, UDG read, 4 h; Potency, µM (series often up to 115 µM), without a hit: at the top dose activity change, negative = inhibition, most hits filed as inhibitors; actives 0.14% (n = 91,000); AID 1347430, 2020; further: potency means the concentration at half of the fitted maximal effect; on the % scale 0 is the no-effect control and ±100 the full control effect; nearly all actives have a fitted effect of over 65% in size
# Starred values were filed as active, the others as inactive; i = inactive; u = inconclusive; x = no result given; ! = not confirmed by another sample; [ ] = remark or other dose. Many of the other results were omitted from the sample, so hits are more common in it than they were. Unless noted, the call rests on the fitted dose curve; in most records, active means well fitted curve in the direction sought with a large enough effect; inconclusive means small, poorly fitted or top-dose-only effect, or another doubt; inactive means no such curve, though single readings can be large; an effect the other way counts as inactive or inconclusive.
SMILES,GPR32 ag,AID inh,UDG counter
Fc1ccc(C(=Nc2ccccc2)c2ccc(F)cc2)cc1,x,i,-6%
COc1ccc(-c2ccc3c(N)c(C(=O)NCc4ccc(C)cc4)sc3n2)cc1,-10,i,-15%
Cc1nc(Nc2ccc(Cl)cc2)cc(-c2ccccc2)n1,67*,u,-4%
O=C(CCCOC(=O)c1c(Cl)ccc(Cl)c1Cl)c1ccc(Br)cc1,x,i,-5%
CCNC(=O)NC(=O)C(C)N(C)CCCCc1ccccc1 (configuration not stated),x,i,4%
Cc1ccc(NC(=O)CSc2nc(C)c(Cc3ccccc3)c(=O)[nH]2)cc1C,25,i,-2%
O=C(Nc1nc2ccc(F)cc2s1)c1nc(S(=O)(=O)Cc2ccccc2)ncc1Cl,91*,i,16%
CC(C)(CC(=O)OCC(=O)Nc1ccc(F)c(Cl)c1)CC1=NS(=O)(=O)c2ccccc2N1,115*,i,-7%
O=C(CCc1cccc(F)c1)NCc1ccc(F)cc1C(F)(F)F,x,i,-6%
Cc1ccc(C)c(Nc2nc(N3CCN(c4ccc(F)cc4)CC3)nc3nccnc23)c1,x,u,-23%
CCOC(=O)c1cc2cc(C(F)(F)F)ccc2[nH]1,x,i,-5%
COc1ccc(-c2cc3ccc(OC(=O)c4ccco4)cc3oc2=O)cc1,x,i,-4%
Cc1cccc(C(=O)NC(C)c2cccs2)c1I (configuration not stated),x,i,-8%
COc1ccc(Br)cc1CN1CCCC(C(=O)N(C)Cc2ccccc2)C1 (configuration not stated),x,i,-2%
Cc1cc(NC(=O)N(C)CCc2c(C)nn(C)c2C)ccc1Br,65*,i,-29%
COc1ccc(OC)c(-c2cc(C(=O)Nc3c(C)nn(Cc4ccc(C)cc4)c3C)no2)c1,10,i,u
CCc1c(C)sc(NC(=O)c2ccc3c(c2)OCO3)c1C(=O)OC(C)C,x,i,-9%
O=C(c1ccc(F)cc1)N1CCC(c2nc3ccccc3s2)CC1,64*,i,-19%[57.5 µM]
O=C(c1cc(-c2cccc(Cl)c2)on1)N1CCCCC1,66*,i,-15%
CC(NCc1ccc(C#N)cc1)c1ccc(F)cc1F (configuration not stated),x,i,2%
Cc1cc(C)cc(NC(=O)COCc2cc(-c3ccc4c(c3)OCO4)on2)c1,-17,u,79µM*
COCCn1c(Cc2ccc(OC)c(OC)c2)n[nH]c1=S,x,i,-6%
CCN(CC)C(=O)c1sc2c(c1C)c(=O)n(-c1ccc(C)c(C)c1)c(=O)n2Cc1cc(=O)n2ccccc2n1,-8,i,-12%
CC(=O)NC(Cc1c[nH]c2ccccc12)C(=O)N1CCN(S(=O)(=O)c2ccc(F)cc2)CC1 (configuration not stated),x,i,9%
COc1cc(OC)c(C2Nc3ccccc3-c3nnc(SCc4ccccc4)nc3O2)cc1OC (configuration not stated),64*,i,u
SMILES,GPR32 ag,AID inh,UDG counter
O=C(CCNc1nc(Cl)nc2nc[nH]c12)NC1CC1,x,i,-11%
COc1ccc(/C=C/C(=O)Nc2nc(-c3cccs3)ns2)cc1OC,29,i,4%[57.5 µM]
CN(C)c1oc(-c2ccccc2)nc1S(=O)(=O)c1ccc2c(c1)OCCO2,x,i,-15%
O=C(O)Cn1cc(C(C(=O)O)N2CCN(Cc3cccnc3)CC2)c2ccc(F)cc21 (configuration not stated),x,i,-3%
O=C(c1nn(Cc2ccccc2)c(=O)c2ccccc12)N1CCN(c2ccccc2O)CC1,x,i,3%
COc1ccc(CC(=O)NCCc2csc3nc(-c4ccccc4F)nn23)cc1,42,i,1%
O=C(Nc1cccc(Br)c1)Nc1nc2c(s1)CCCCCC2,113*,i,u
C=CCSc1nc(-c2cccs2)cc(C(F)(F)F)c1C#N,x,i,-3%
Cc1ccc(C(=O)NCc2nc(-c3ccccc3)oc2C)cc1,x,i,-10%
Cc1ccc(Cl)cc1NC(=O)C(=O)c1cn(CC(=O)N2CCOCC2)c2ccccc12,x,i,-5%
Cc1ccccc1C(=O)NNC(=S)NC(=O)/C=C/c1ccccc1,x,i,2%
O=C(NCC(c1cccs1)S(=O)(=O)c1cccs1)c1ccc(F)c(F)c1 (configuration not stated),95*,i,0%
CC1(C)CC(CNCc2ccco2)CCO1 (configuration not stated),x,i,-1%
COc1ccc2nc(NC(=O)Nc3ccccc3)sc2c1,101*,x,x

# Assay outcomes (PubChem BioAssay)
